Positions count from the first letter of the chain named.

Common to all, as to assay: yeast three-hybrid, YBZ-1, SC-Leu-His + 0.5 mM 3-AT, 4 days
Holding throughout (settings): tags: N-Gal4 AD-HA kept; label: inside an RPR1-promoter hybrid RNA with tandem MS2 sites; ssRNA

In one experiment the target is PUM1 PUF domain R5-KSI (Homo sapiens, UniProt Q14671 828-1176, C1007K;R1008S;Q1011I). Put shortly: (§1)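 Each repeat of the Pumilio-1 PUF domain was randomized at its three base-contacting residues, and these libraries were co-expressed from a centromeric plasmid with matching RNA elements in strain YBZ-1. After four days on SC-Leu (input) or SC-Leu-His + 0.5 mM 3-AT (selection), the repeat regions were PCR-amplified and Illumina-sequenced. The interaction score compares variant frequency between input and selection as a log change, computed in log2 with a pseudocount of 1 for absent variants.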

In another experiment the target is PUM1 PUF domain R5-DYD (Homo sapiens, UniProt Q14671 828-1176, C1007D;R1008Y;Q1011D). Put shortly: as §1
In a further experiment the target is PUM1 PUF domain R5-RMR (Homo sapiens, UniProt Q14671 828-1176, C1007R;R1008M;Q1011R). Put shortly:
as §1

Another experiment addresses PUM1 PUF domain R4-QFL (Homo sapiens, UniProt Q14671 828-1176, N971Q;H972F;Q975L). An outline of the steps: as §1
A further experiment deals with T1, PUM1 PUF domain R6-FWG (Homo sapiens, UniProt Q14671 828-1176, N1043F;Y1044W;Q1047G).
T1 sequence: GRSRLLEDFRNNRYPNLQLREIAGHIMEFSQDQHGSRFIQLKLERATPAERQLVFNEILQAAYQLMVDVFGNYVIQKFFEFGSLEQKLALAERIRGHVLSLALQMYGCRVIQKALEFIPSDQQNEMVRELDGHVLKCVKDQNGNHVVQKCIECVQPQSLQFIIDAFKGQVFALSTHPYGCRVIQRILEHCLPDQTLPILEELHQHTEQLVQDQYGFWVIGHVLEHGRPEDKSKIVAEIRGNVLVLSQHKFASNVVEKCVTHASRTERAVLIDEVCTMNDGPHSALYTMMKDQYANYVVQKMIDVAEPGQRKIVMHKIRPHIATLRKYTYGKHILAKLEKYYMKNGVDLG
Put shortly: as §1

In another experiment the target is PUM1 PUF domain R4-MPH (Homo sapiens, UniProt Q14671 828-1176, N971M;H972P;Q975H). An outline of the steps: as §1
In a further experiment the target is T2, PUM1 PUF domain R6-GFQ (Homo sapiens, UniProt Q14671 828-1176, N1043G;Y1044F).
T2 sequence: T1 sequence with F216G, W217F, G220Q
An outline of the steps: as §1

In another experiment the target is PUM1 PUF domain R8-RWE (Homo sapiens, UniProt Q14671 828-1176, N1122R;Y1123W;Q1126E). Put shortly: as §1
The target of a further experiment is T3, PUM1 PUF domain R6-TWK (Homo sapiens, UniProt Q14671 828-1176, N1043T;Y1044W;Q1047K).
T3 sequence: T1 sequence with F216T, G220K
Put shortly:
as §1

For a further experiment, the target named is PUM1 PUF domain R5-NRV (Homo sapiens, UniProt Q14671 828-1176, C1007N;Q1011V). Put shortly: as §1
The target in the next experiment is PUM1 PUF domain R7-KCQ (Homo sapiens, UniProt Q14671 828-1176, S1079K;N1080C;E1083Q). An outline of the steps:
as §1

Another experiment concerns the target PUM1 PUF domain R7-ENS (Homo sapiens, UniProt Q14671 828-1176, S1079E;E1083S). Put shortly: as §1
Another experiment has as its target PUM1 PUF domain R7-KRV (Homo sapiens, UniProt Q14671 828-1176, S1079K;N1080R;E1083V). Put shortly:
as §1

The target of a further experiment is T4, PUM1 PUF domain R6-PFE (Homo sapiens, UniProt Q14671 828-1176, N1043P;Y1044F;Q1047E).
T4 sequence: T1 sequence with F216P, W217F, G220E
Put shortly:
as §1

The next experiment addresses PUM1 PUF domain R3-WWD (Homo sapiens, UniProt Q14671 828-1176, C935W;R936W;Q939D). Put shortly:
as §1

A further experiment addresses PUM1 PUF domain R1-QWR (Homo sapiens, UniProt Q14671 828-1176, S863Q;R864W;Q867R). An outline of the steps: as §1
The next experiment addresses PUM1 PUF domain R8-KKV (Homo sapiens, UniProt Q14671 828-1176, N1122K;Y1123K;Q1126V). Put shortly:
as §1

A further experiment deals with PUM1 PUF domain R3-RAP (Homo sapiens, UniProt Q14671 828-1176, C935R;R936A;Q939P). Put shortly:
as §1

On to “GGCUAGAACUAGUGGAUCCCCCGGCGCCCGGCGGCUCGAGCCCGGGUAAGUGUCAAUAGUCUGCAUGCCGCCGGGCGCCAUGCCUGCAGGUCGACUCUAGAAAACAUG”, for which the binding signal in the experiment with PUM1 PUF domain R5-KSI was 3.85 log2 enrichment (interaction score); with PUM1 PUF domain R5-DYD it was 5.78 log2 enrichment (interaction score); in the experiment with PUM1 PUF domain R5-RMR it was 3.2 log2 enrichment (interaction score).
With “GGCUAGAACUAGUGGAUCCCCCGGCGCCCGGCGGCUCGAGCCCGGGUAAGUGUAUAUAGUCUGCAUGCCGCCGGGCGCCAUGCCUGCAGGUCGACUCUAGAAAACAUG”, the binding signal with PUM1 PUF domain R4-QFL was 4.92 log2 enrichment (interaction score).
For the sequence “GGCUAGAACUAGUGGAUCCCCCGGCGCCCGGCGGCUCGAGCCCGGGUAAGUGUAAAUAGUCUGCAUGCCGCCGGGCGCCAUGCCUGCAGGUCGACUCUAGAAAACAUG”, the binding signal with PUM1 PUF domain R5-DYD is 1.97 log2 enrichment (interaction score); with PUM1 PUF domain R6-FWG it was 3.61 log2 enrichment (interaction score); with PUM1 PUF domain R4-MPH it was 3.32 log2 enrichment (interaction score); with PUM1 PUF domain R6-GFQ, 6.29 log2 enrichment (interaction score); with PUM1 PUF domain R8-RWE it was 3.03 log2 enrichment (interaction score); with PUM1 PUF domain R6-TWK it was 2.26 log2 enrichment (interaction score). The binding signal with PUM1 PUF domain R5-NRV is 2.44 log2 enrichment (interaction score).
Turning to “GGCUAGAACUAGUGGAUCCCCCGGCGCCCGGCGGCUCGAGCCCGGGUAAGUUUAAAUAGUCUGCAUGCCGCCGGGCGCCAUGCCUGCAGGUCGACUCUAGAAAACAUG”, the binding signal with PUM1 PUF domain R7-KCQ was 2.98 log2 enrichment (interaction score); with PUM1 PUF domain R7-ENS, 4.45 log2 enrichment (interaction score).
Turning to “GGCUAGAACUAGUGGAUCCCCCGGCGCCCGGCGGCUCGAGCCCGGGUAAGUCUAAAUAGUCUGCAUGCCGCCGGGCGCCAUGCCUGCAGGUCGACUCUAGAAAACAUG”, the values for the binding signal with PUM1 PUF domain R7-KCQ and with PUM1 PUF domain R7-KRV were 4.46 log2 enrichment (interaction score) and 5.35 log2 enrichment (interaction score), respectively.
Turning to “GGCUAGAACUAGUGGAUCCCCCGGCGCCCGGCGGCUCGAGCCCGGGUAAGUGGAAAUAGUCUGCAUGCCGCCGGGCGCCAUGCCUGCAGGUCGACUCUAGAAAACAUG”, the binding signal in the experiment with PUM1 PUF domain R6-PFE is 2.11 log2 enrichment (interaction score).
For the sequence “GGCUAGAACUAGUGGAUCCCCCGGCGCCCGGCGGCUCGAGCCCGGGUAAGUGAAAAUAGUCUGCAUGCCGCCGGGCGCCAUGCCUGCAGGUCGACUCUAGAAAACAUG”, the binding signal is 2.45 log2 enrichment (interaction score) with PUM1 PUF domain R6-FWG and 0.48 log2 enrichment (interaction score) in the experiment with PUM1 PUF domain R6-GFQ.
With “GGCUAGAACUAGUGGAUCCCCCGGCGCCCGGCGGCUCGAGCCCGGGUAAGUGUAAGUAGUCUGCAUGCCGCCGGGCGCCAUGCCUGCAGGUCGACUCUAGAAAACAUG”, the binding signal in the experiment with PUM1 PUF domain R3-WWD was 5.41 log2 enrichment (interaction score).
Regarding “GGCUAGAACUAGUGGAUCCCCCGGCGCCCGGCGGCUCGAGCCCGGGUAAGUGUAAAUUGUCUGCAUGCCGCCGGGCGCCAUGCCUGCAGGUCGACUCUAGAAAACAUG”, the binding signal with PUM1 PUF domain R1-QWR is 3.12 log2 enrichment (interaction score).
The same measure, in the same setting: under “GGCUAGAACUAGUGGAUCCCCCGGCGCCCGGCGGCUCGAGCCCGGGUAAGUGUAAAUCGUCUGCAUGCCGCCGGGCGCCAUGCCUGCAGGUCGACUCUAGAAAACAUG” stands 8.29 log2 enrichment (interaction score).
With “GGCUAGAACUAGUGGAUCCCCCGGCGCCCGGCGGCUCGAGCCCGGGUAAGCGUAAAUAGUCUGCAUGCCGCCGGGCGCCAUGCCUGCAGGUCGACUCUAGAAAACAUG”, the binding signal in the experiment with PUM1 PUF domain R8-RWE was 4.69 log2 enrichment (interaction score); with PUM1 PUF domain R8-KKV, 2.53 log2 enrichment (interaction score).
For “GGCUAGAACUAGUGGAUCCCCCGGCGCCCGGCGGCUCGAGCCCGGGUAAGUGUAAUUAGUCUGCAUGCCGCCGGGCGCCAUGCCUGCAGGUCGACUCUAGAAAACAUG”, the binding signal in the experiment with PUM1 PUF domain R3-RAP is 3.87 log2 enrichment (interaction score).
For “GGCUAGAACUAGUGGAUCCCCCGGCGCCCGGCGGCUCGAGCCCGGGUAAGUGUUAAUAGUCUGCAUGCCGCCGGGCGCCAUGCCUGCAGGUCGACUCUAGAAAACAUG”, in the experiment with PUM1 PUF domain R5-RMR, the binding signal was 2.49 log2 enrichment (interaction score).
Take “GGCUAGAACUAGUGGAUCCCCCGGCGCCCGGCGGCUCGAGCCCGGGUAAGUGUGAAUAGUCUGCAUGCCGCCGGGCGCCAUGCCUGCAGGUCGACUCUAGAAAACAUG”: the binding signal in the experiment with PUM1 PUF domain R5-NRV is 2.59 log2 enrichment (interaction score).

These data come from publication PMC8384837, “Expanding the binding specificity for RNA recognition by a PUF domain”.
